Data taken from PubChem BioAssay AID1159580 (chemical genetic matrix, 2015).
The whole screen tested about 5,500 compounds, of which about 2,000 (36%) were called active. About 18% were inconclusive and are not listed. No stated cut-off is given here; in the data, active means normalized growth mostly below about 0.91 (no sharp cut-off); inconclusive means no clear call, values can overlap the other calls; inactive means mostly above about 0.92. The list shows a part of the results.

Experiment: chemical genetic growth profiling, strain panel (AID 1159580);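 further: tested at 20 µM; growth read once vehicle control cultures reached saturation at 30 °C; 1 = growth at the plate median or of vehicle wells; lower values mean less growth of the strain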
Conditions: growth OD

Measured: normalized growth

O=C1C=C2C(=CCOC2O)O1 (stereo unspecified)
active: S. cerevisiae deletion strains, locus YKL009W, strain mrt4, active compounds read low 0.714 | S. cerevisiae deletion strains, locus YKL068W, active compounds read low 0.904 | S. cerevisiae deletion strains, locus YKL085W, strain MDH1 (second series), active compounds read low 0.868 | S. cerevisiae deletion strains, locus YKL085W, strain MDH1, active compounds read low 0.868 | S. cerevisiae deletion strains, locus YKL160W, strain elf1, active compounds read low 0.736 | S. cerevisiae deletion strains, locus YKL190W, strain CNB1, active compounds read low 0.834 | S. cerevisiae deletion strains, locus YKR001C, strain vps1, active compounds read low 0.541 | S. cerevisiae deletion strains, locus YKR026C, strain gcn3, active compounds read low 0.795 | S. cerevisiae deletion strains, locus YKR091W, strain srl3, active compounds read low 0.885 | S. cerevisiae deletion strains, locus YLL001W, strain dnm1, active compounds read low 0.691 | S. cerevisiae deletion strains, locus YLL026W, active compounds read low 0.769 | S. cerevisiae deletion strains, locus YLL041C, strain sdh2, active compounds read low 0.84 | S. cerevisiae deletion strains, locus YLR027C, strain aat2, active compounds read low 0.727 | S. cerevisiae deletion strains, locus YLR039C, strain RIC1, active compounds read low 0.292 | S. cerevisiae deletion strains, locus YLR113W, strain HOG1, active compounds read low 0.708 | S. cerevisiae deletion strains, locus YLR221C, strain rsa3, active compounds read low 0.716 | S. cerevisiae deletion strains, locus YLR258W, strain gsy2, active compounds read low 0.794 | S. cerevisiae deletion strains, locus YLR262C, strain YPT6 (second series), active compounds read low 0.337 | S. cerevisiae deletion strains, locus YLR262C, strain YPT6, active compounds read low 0.231 | S. cerevisiae deletion strains, locus YLR268W, strain sec22, active compounds read low 0.794 | S. cerevisiae deletion strains, locus YLR320W, strain mms22, active compounds read low 0.701 | S. cerevisiae deletion strains, locus YLR330W, strain CHS5, active compounds read low 0.87 | S. cerevisiae deletion strains, locus YLR342W, strain FKS1 (second series), active compounds read low 0.774 | S. cerevisiae deletion strains, locus YLR342W, strain FKS1, active compounds read low 0.72 | S. cerevisiae deletion strains, locus YLR370C, strain arc18, active compounds read low 0.697 | S. cerevisiae deletion strains, locus YLR384C, strain iki3, active compounds read low 0.789 | S. cerevisiae deletion strains, locus YLR418C, strain cdc73, active compounds read low 0.62 | S. cerevisiae deletion strains, locus YML120C, strain ndi1, active compounds read low 0.76 | S. cerevisiae deletion strains, locus YML124C, strain tub3, active compounds read low 0.918 | S. cerevisiae deletion strains, locus YMR058W, strain fet3, active compounds read low 0.328 | S. cerevisiae deletion strains, locus YMR125W, strain sto1, active compounds read low 0.729 | S. cerevisiae deletion strains, locus YMR129W, active compounds read low 0.836 | S. cerevisiae deletion strains, locus YMR205C, strain PFK2, active compounds read low 0.722 | S. cerevisiae deletion strains, locus YMR223W, strain ubp8, active compounds read low 0.801 | S. cerevisiae deletion strains, locus YMR231W, strain pep5, active compounds read low 0.0886 | S. cerevisiae deletion strains, locus YMR263W, strain SAP30, active compounds read low 0.852 | S. cerevisiae deletion strains, locus YMR307W, strain GAS1, active compounds read low 0.302 | S. cerevisiae deletion strains, locus YNL067W, strain RPL9B, active compounds read low 0.689 | S. cerevisiae deletion strains, locus YNL071W, strain lat1, active compounds read low 0.654 | S. cerevisiae deletion strains, locus YNL128W, strain TEP1, active compounds read low 0.798 | S. cerevisiae deletion strains, locus YNL153C, strain GIM3, active compounds read low 0.664 | S. cerevisiae deletion strains, locus YNL183C, strain NPR1, active compounds read low 0.825 | S. cerevisiae deletion strains, locus YNL209W, strain ssb2, active compounds read low 0.761 | S. cerevisiae deletion strains, locus YNL233W, strain BNI4, active compounds read low 0.81 | S. cerevisiae deletion strains, locus YNL248C, strain rpa49, active compounds read low 0.701 | S. cerevisiae deletion strains, locus YNL298W, strain CLA4, active compounds read low 0.842 | S. cerevisiae deletion strains, locus YNL307C, strain MCK1, active compounds read low 0.748 | S. cerevisiae deletion strains, locus YNL322C, strain KRE1, active compounds read low 0.815 | S. cerevisiae deletion strains, locus YNR049C, strain mso1, active compounds read low 0.812 | S. cerevisiae deletion strains, locus YNR052C, strain pop2, active compounds read low 0.83 | S. cerevisiae deletion strains, locus YOR001W, strain rrp6, active compounds read low 0.638 | S. cerevisiae deletion strains, locus YOR069W, strain VPS5, active compounds read low 0.862 | S. cerevisiae deletion strains, locus YOR070C, strain gyp1, active compounds read low 0.794 | S. cerevisiae deletion strains, locus YOR080W, strain dia2, active compounds read low 0.864 | S. cerevisiae deletion strains, locus YOR083W, strain WHI5, active compounds read low 0.662 | S. cerevisiae deletion strains, locus YOR106W, strain vam3, active compounds read low 0.522 | S. cerevisiae deletion strains, locus YOR136W, strain idh2, active compounds read low 0.896 | S. cerevisiae deletion strains, locus YOR184W, strain ser1, active compounds read low 0.719 | S. cerevisiae deletion strains, locus YOR265W, strain rbl2, active compounds read low 0.792 | S. cerevisiae deletion strains, locus YOR270C, strain vph1, active compounds read low 0.506 | S. cerevisiae deletion strains, locus YOR290C, strain snf2, active compounds read low 0.86 | S. cerevisiae deletion strains, locus YPL051W, strain arl3, active compounds read low 0.607 | S. cerevisiae deletion strains, locus YPL055C, strain LGE1, active compounds read low 0.601 | S. cerevisiae deletion strains, locus YPL078C, strain atp4, active compounds read low 0.615 | S. cerevisiae deletion strains, locus YPL106C, strain sse1, active compounds read low 0.542 | S. cerevisiae deletion strains, locus YPL240C, strain hsp82, active compounds read low 0.852 | S. cerevisiae deletion strains, locus YPL241C, strain CIN2, active compounds read low 0.921 | S. cerevisiae deletion strains, locus YPL256C, strain CLN2, active compounds read low 0.809 | S. cerevisiae deletion strains, locus YPR141C, strain kar3, active compounds read low 0.898 | S. cerevisiae deletion strains, locus YPR163C, strain tif3, active compounds read low 0.823 | S. cerevisiae deletion strains, strain wtn01, active compounds read low 0.76 | S. cerevisiae strains, strain wild type, active compounds read low 0.78
inactive: S. cerevisiae deletion strains, locus YLR058C, strain SHM2, active compounds read low 0.927 | S. cerevisiae deletion strains, locus YLR102C, strain apc9, active compounds read low 0.96 | S. cerevisiae deletion strains, locus YLR357W, strain rsc2, active compounds read low 0.862 | S. cerevisiae deletion strains, locus YLR371W, strain rom2, active compounds read low 0.945 | S. cerevisiae deletion strains, locus YML016C, strain PPZ1, active compounds read low 0.953 | S. cerevisiae deletion strains, locus YML032C, strain rad52, active compounds read low 0.92 | S. cerevisiae deletion strains, locus YMR078C, strain ctf18, active compounds read low 0.989 | S. cerevisiae deletion strains, locus YNL250W, strain rad50, active compounds read low 0.903 | S. cerevisiae deletion strains, locus YNL271C, strain bni1, active compounds read low 0.92 | S. cerevisiae deletion strains, locus YNL322C, strain KRE1 (second series), active compounds read low 0.911 | S. cerevisiae deletion strains, locus YOL006C, strain TOP1, active compounds read low 0.632 | S. cerevisiae deletion strains, locus YOL012C, strain htz1 0.714 | S. cerevisiae deletion strains, locus YOL147C, strain pex11, active compounds read low 0.984 | S. cerevisiae deletion strains, locus YOR061W, strain CKA2, active compounds read low 0.929 | S. cerevisiae deletion strains, locus YOR144C, strain elg1, active compounds read low 0.966 | S. cerevisiae deletion strains, locus YOR231W, strain MKK1, active compounds read low 0.877 | S. cerevisiae deletion strains, locus YOR316C, strain cot1, active compounds read low 0.951 | S. cerevisiae deletion strains, locus YPR119W, strain clb2, active compounds read low 0.965 | S. cerevisiae deletion strains, locus YPR167C, strain met16, active compounds read low 0.937
